Experimental data reported in PubChem BioAssay (Tox21).
Inconclusive results are not listed. Activity calls are given as the source filed them. Calls follow the shape of the dose curve; as a rule, active = well fitted curve in the direction sought with a large enough effect in the repeat runs; inconclusive = weak or mixed curves; inactive = no such curve, though single readings can be large; an effect the other way counts as inactive or inconclusive.

How the values were obtained:
[1] = qHTS RealTime-Glo MT Cell Viability Assay in HepG2 cells - 40 hour (AID 1224870); also: nearly all actives have a fitted effect of over 50% in size
In short: (§1)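 HepG2 cells mixed with RealTime-Glo MT reagents (NanoLuc plus cell-permeant prosubstrate) were seeded at 600 cells/well, incubated 5 h at 37 C/5% CO2, then pinned with compounds in DMSO; nonlytic luminescence tracked viability during 40 h treatment.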

[2] = A CellTox Green Cytotoxicity Assay to monitor cytotoxicity in HEK293 cells - 40 hour (AID 1224871); also: nearly all actives have a fitted effect of over 45% in size
In short: (§2)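 Fluorescence intensity, read at 0, 8, 16, 24, 32 and 40 h of compound treatment, reflected dye binding to DNA of dead HEK293 cells; compounds (23 nL, DMSO) were added 5 h after plating cells with reagent.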

[3] = qHTS RealTime-Glo MT Cell Viability Assay in HEK293 cells - 16 hour (AID 1224872); also: top concentration of the series differs between compounds; nearly all actives have a fitted effect of over 50% in size
In short: (§3)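 Assay medium contained NanoLuc luciferase plus cell-permeant prosubstrate, added with HEK293 cells at 600 cells/well. After 5 h at 37 C/5% CO2 compounds were added; plates stayed at 37 C for 40 h with serial luminescence reads.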

[4] = qHTS RealTime-Glo MT Cell Viability Assay in HepG2 cells - 8 hour (AID 1224873); also: nearly all actives have a fitted effect of over 55% in size
In short: as §1

[5] = qHTS RealTime-Glo MT Cell Viability Assay in HEK293 cells - 40 hour (AID 1224874); details: RealTime-Glo luminescence; max response: stronger effect = lower value; also: nearly all actives have a fitted effect of over 50% in size
In short: (§4)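 Viable HEK293 cells reduce a cell-permeant prosubstrate; the product diffuses out and is consumed by NanoLuc in the medium to give light. Compounds went in after a 5 h incubation and plates were read over the treatment course.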

[6] = A CellTox Green Cytotoxicity Assay to monitor cytotoxicity in HEK293 cells - 24 hour (AID 1224875); also: series mostly up to about 77 µM; nearly all actives have a fitted effect of over 45% in size
In short: as §2

[7] = A CellTox Green Cytotoxicity Assay to monitor cytotoxicity in HepG2 cells - 16 hour (AID 1224876); also: nearly all actives have a fitted effect of over 45% in size
In short: (§5)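 Using 1536-well format, dye-containing HepG2 suspension was seeded, allowed 5 h at 37 C/5% CO2, dosed by pintool with compounds, positive and negative controls, and imaged for fluorescence across 40 h.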

[8] = qHTS RealTime-Glo MT Cell Viability Assay in HepG2 cells - 32 hour (AID 1224877); also: nearly all actives have a fitted effect of over 55% in size
In short: (§6)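 qHTS, HepG2, 600 cells/well, RealTime-Glo (NanoLuc + prosubstrate) added with cells; 5 h preincubation; DMSO compound addition; 37 C; luminescence at 0/8/16/24/32/40 h.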

[9] = A CellTox Green Cytotoxicity Assay to monitor cytotoxicity in HepG2 cells - 24 hour (AID 1224878); also: nearly all actives have a fitted effect of over 45% in size
In short: as §5

[10] = A CellTox Green Cytotoxicity Assay to monitor cytotoxicity in HepG2 cells - 40 hour (AID 1224879); also: nearly all actives have a fitted effect of over 40% in size
In short: as §5

[11] = qHTS RealTime-Glo MT Cell Viability Assay in HEK293 cells - 0 hour (AID 1224880)
In short: as §4

[12] = A CellTox Green Cytotoxicity Assay to monitor cytotoxicity in HEK293 cells - 32 hour (AID 1224881); also: nearly all actives have a fitted effect of over 40% in size
In short: as §2

[13] = A CellTox Green Cytotoxicity Assay to monitor cytotoxicity in HepG2 cells - 0 hour (AID 1224882); also: nearly all actives have a fitted effect of over 35% in size
In short: as §5

[14] = A CellTox Green Cytotoxicity Assay to monitor cytotoxicity in HepG2 cells - 32 hour (AID 1224883); also: nearly all actives have a fitted effect of over 50% in size
In short: as §5

[15] = A CellTox Green Cytotoxicity Assay to monitor cytotoxicity in HEK293 cells - 8 hour (AID 1224884); also: nearly all actives have a fitted effect of over 35% in size
In short: as §2

[16] = qHTS RealTime-Glo MT Cell Viability Assay in HepG2 cells - 16 hour (AID 1224885); also: nearly all actives have a fitted effect of over 50% in size
In short: as §6

[17] = qHTS RealTime-Glo MT Cell Viability Assay in HEK293 cells - 24 hour (AID 1224886)
In short: as §3

[18] = qHTS RealTime-Glo MT Cell Viability Assay in HEK293 cells - 8 hour (AID 1224887)
In short: as §4

[19] = A CellTox Green Cytotoxicity Assay to monitor cytotoxicity in HEK293 cells - 16 hour (AID 1224888); also: nearly all actives have a fitted effect of over 35% in size
In short: as §2

[20] = qHTS RealTime-Glo MT Cell Viability Assay in HepG2 cells - 0 hour (AID 1224889); also: nearly all actives have a fitted effect of over 50% in size
In short: as §6
% is scaled to controls: 0 for no effect and ±100 for the full control effect.

CCCCN(CCCC)C(C(N)=O)c1ccc(OC)cc1 (configuration not stated)
inactive: Potency [1] | Potency [2] | Potency [3] | Potency [4] | max response [5] -24.8% | Potency [6] | Potency [7] | Potency [8] | Potency [9] | Potency [10] | Potency [11] | Potency [12] | Potency [13] | Potency [14] | Potency [15] | Potency [16] | Potency [17] | Potency [18] | Potency [19] | Potency [20]

C=C(C)C(=O)OCCOCCOC(=O)C(=C)C
inactive: Potency [1] | Potency [2] | Potency [3] | Potency [4] | max response [5] 1.33% | Potency [6] | Potency [7] | Potency [8] | Potency [9] | Potency [10] | Potency [11] | Potency [12] | Potency [13] | Potency [14] | Potency [15] | Potency [16] | Potency [17] | Potency [18] | Potency [19] | Potency [20]

Cc1cc(C)cc(N)c1
inactive: Potency [1] | Potency [2] | Potency [3] | Potency [4] | max response [5] -4.23% | Potency [6] | Potency [7] | Potency [8] | Potency [9] | Potency [10] | Potency [11] | Potency [12] | Potency [13] | Potency [14] | Potency [15] | Potency [16] | Potency [17] | Potency [18] | Potency [19] | Potency [20]

CCCCCC[C@@H](O)C/C=C\CCCCCCCC(=O)OCC(O)CO (some centres not stated)
inactive: Potency [1] | Potency [2] | Potency [3] | Potency [4] | max response [5] 10.7% | Potency [6] | Potency [7] | Potency [8] | Potency [9] | Potency [10] | Potency [11] | Potency [13] | Potency [14] | Potency [15] | Potency [16] | Potency [17] | Potency [18] | Potency [19]

C1COC1
inactive: Potency [1] | Potency [2] | Potency [3] | Potency [4] | max response [5] 6.53% | Potency [6] | Potency [7] | Potency [8] | Potency [9] | Potency [10] | Potency [11] | Potency [12] | Potency [13] | Potency [14] | Potency [16] | Potency [17] | Potency [18] | Potency [19] | Potency [20]

O=C(/C=C/c1ccccc1)OCCc1ccccc1
inactive: Potency [1] | Potency [2] | Potency [3] | Potency [4] | max response [5] -0.613% | Potency [6] | Potency [7] | Potency [8] | Potency [9] | Potency [10] | Potency [11] | Potency [12] | Potency [13] | Potency [14] | Potency [15] | Potency [16] | Potency [17] | Potency [18] | Potency [19] | Potency [20]

O=C(O)CCCCCCCCCCCBr
inactive: Potency [1] | Potency [2] | Potency [3] | Potency [4] | max response [5] -7.89% | Potency [6] | Potency [7] | Potency [8] | Potency [9] | Potency [10] | Potency [11] | Potency [13] | Potency [14] | Potency [15] | Potency [16] | Potency [17] | Potency [18] | Potency [19]

CC(O)c1ccccc1 (configuration not stated)
inactive: Potency [1] | Potency [2] | Potency [3] | Potency [4] | max response [5] 19.3% | Potency [6] | Potency [7] | Potency [8] | Potency [9] | Potency [10] | Potency [11] | Potency [12] | Potency [13] | Potency [14] | Potency [15] | Potency [16] | Potency [17] | Potency [18] | Potency [19] | Potency [20]

O=C(OC(=O)c1ccccc1)c1ccccc1
inactive: Potency [1] | Potency [2] | Potency [3] | Potency [4] | max response [5] 6.21% | Potency [6] | Potency [7] | Potency [8] | Potency [9] | Potency [10] | Potency [11] | Potency [13] | Potency [14] | Potency [15] | Potency [16] | Potency [17] | Potency [18] | Potency [19]

Oc1cccc(O)c1O
inactive: Potency [1] | Potency [2] | Potency [3] | Potency [4] | max response [5] 1.23% | Potency [6] | Potency [7] | Potency [8] | Potency [9] | Potency [10] | Potency [11] | Potency [12] | Potency [13] | Potency [14] | Potency [16] | Potency [17] | Potency [18] | Potency [19]

N#[N+]c1ccc2c(S(=O)(=O)[O-])cccc2c1O
inactive: Potency [1] | Potency [2] | Potency [3] | Potency [4] | max response [5] -19.6% | Potency [6] | Potency [7] | Potency [8] | Potency [9] | Potency [10] | Potency [11] | Potency [12] | Potency [13] | Potency [14] | Potency [15] | Potency [16] | Potency [17] | Potency [19] | Potency [20]

CC(CO)CO
inactive: Potency [1] | Potency [2] | Potency [3] | Potency [4] | max response [5] 3.5% | Potency [6] | Potency [7] | Potency [8] | Potency [9] | Potency [10] | Potency [11] | Potency [12] | Potency [13] | Potency [14] | Potency [16] | Potency [17] | Potency [18] | Potency [19] | Potency [20]

C=C(C)C(=O)OCCCCCCCCCCCCC
inactive: Potency [1] | Potency [2] | Potency [3] | Potency [4] | max response [5] 4.36% | Potency [6] | Potency [7] | Potency [8] | Potency [9] | Potency [10] | Potency [11] | Potency [12] | Potency [13] | Potency [14] | Potency [15] | Potency [16] | Potency [17] | Potency [18] | Potency [19]

CC(=O)OCC(=O)NCCCOc1cccc(CN2CCCCC2)c1
inactive: Potency [1] | Potency [2] | Potency [3] | Potency [4] | max response [5] 1.71% | Potency [6] | Potency [7] | Potency [8] | Potency [9] | Potency [10] | Potency [11] | Potency [12] | Potency [13] | Potency [14] | Potency [15] | Potency [16] | Potency [17] | Potency [18] | Potency [19]

O=C1NC(=O)c2cc([N+](=O)[O-])ccc21
inactive: Potency [1] | Potency [2] | Potency [3] | Potency [4] | max response [5] 2.79% | Potency [6] | Potency [7] | Potency [8] | Potency [9] | Potency [10] | Potency [11] | Potency [12] | Potency [13] | Potency [14] | Potency [15] | Potency [16] | Potency [17] | Potency [18] | Potency [19] | Potency [20]
